A short description of assay [1]: antimalarial activity against Dd2 strain (AID 2302;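 active = growth inhibition above 50% at the single 2 µM test dose, taken to imply half-maximal potency below 2 µM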;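 note: 0% = DMSO untreated growth and 100% = chloroquine plus artemisinin killed control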). To be noted: P. falciparum Dd2 in RBCs, LDH growth readout, 72 h; at 2 µM; hits give high values.
The nature of assay [2]: HepG2 cytotoxicity, primary screen, cytotoxicity control for P. falciparum antimalarial project, cell-based, ATP luminescence (AID 2303;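 active = inhibition above 50%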;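 note: 0% = DMSO wells and 100% = digitonin-killed cells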). To be noted: HepG2 viability, 24-48 h, at 10 µM, hits give high values.
In assay [3] the target is L-lactate dehydrogenase (Plasmodium falciparum (isolate CDC / Honduras)) (UniProt Q27743). Briefly: PfLDH activity inhibition – cell lysate, 3D7 strain, counter-screen for P. falciparum growth inhibition project (AID 2304).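 Note: 0% = vehicle and 100% = reference inhibitor.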 To be noted: P. falciparum 3D7 crude extract, LDH APAD/NBT absorbance; at 2 µM; hits give high values.
L-lactate dehydrogenase (Plasmodium falciparum (isolate CDC / Honduras)), sequence (Q27743 whole entry, looked up): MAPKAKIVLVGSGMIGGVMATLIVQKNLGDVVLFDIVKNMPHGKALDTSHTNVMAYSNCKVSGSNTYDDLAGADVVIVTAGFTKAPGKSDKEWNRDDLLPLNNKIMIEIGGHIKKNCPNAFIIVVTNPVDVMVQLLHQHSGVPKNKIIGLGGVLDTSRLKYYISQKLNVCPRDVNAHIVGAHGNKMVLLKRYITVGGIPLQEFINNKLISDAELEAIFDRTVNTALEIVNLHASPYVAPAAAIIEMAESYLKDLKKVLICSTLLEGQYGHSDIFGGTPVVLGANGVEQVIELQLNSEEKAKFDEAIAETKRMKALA
Assay [4] is described as follows: inhibition of 3D7 malaria parasite growth – strain 3D7 (AID 2306).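 Note: 0% = DMSO wells and 100% = chloroquine plus artemisinin control wells.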 To be noted: P. falciparum 3D7 erythrocytic growth, LDH absorbance, 72 h; at 2 µM; hits give high values.
In assay [5] the target is Calcium-dependent protein kinase 1 (Plasmodium falciparum (isolate 3D7)) (UniProt P62344). Briefly: PfCDPK1 kinase inhibitors, biochemical, TCAMS library (AID 1159585; cut-off not given, nearly all actives have IC50 up to about 0.98 µM;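 note: inhibitors leave more ATP so luminescence rises with inhibition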). To be noted: recombinant PfCDPK1, Kinase-Glo ATP depletion luminescence.
Calcium-dependent protein kinase 1 (Plasmodium falciparum (isolate 3D7)), sequence (P62344 whole entry, looked up): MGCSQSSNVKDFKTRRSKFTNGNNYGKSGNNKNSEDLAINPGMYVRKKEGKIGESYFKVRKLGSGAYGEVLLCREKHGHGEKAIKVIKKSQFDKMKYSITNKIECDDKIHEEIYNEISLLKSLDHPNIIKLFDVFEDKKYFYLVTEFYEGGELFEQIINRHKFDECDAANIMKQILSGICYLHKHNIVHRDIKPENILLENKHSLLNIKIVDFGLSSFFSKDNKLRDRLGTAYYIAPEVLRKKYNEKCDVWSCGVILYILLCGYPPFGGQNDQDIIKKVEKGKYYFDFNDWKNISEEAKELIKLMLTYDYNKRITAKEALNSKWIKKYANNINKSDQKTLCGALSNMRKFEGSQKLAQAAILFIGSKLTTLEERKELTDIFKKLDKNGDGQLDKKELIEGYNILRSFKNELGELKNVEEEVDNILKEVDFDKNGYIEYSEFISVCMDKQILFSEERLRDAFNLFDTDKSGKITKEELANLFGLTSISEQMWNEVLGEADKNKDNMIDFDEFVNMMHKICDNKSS
Assay [6] addresses Plasmodium falciparum protein kinase 6 (PK6, PF3D7_1337100) (UniProt Q8IDW1). Description: PfPK6 kinase inhibitors, biochemical, TCAMS library (AID 1159586). To be noted: recombinant PfPK6, Kinase-Glo ATP depletion luminescence. A general note: Kinase-Glo measures the ATP left after a reaction by luminescence.
Assay [7] has as its target Protein kinase 7 (PK7), Plasmodium falciparum 3D7 (PF3D7_0213400) (UniProt Q7YTF7). Briefly: inhibition of Plasmodium PK7 catalytic activity – biochemical, TCAMS antimalarial set, Kinase-Glo luminescence (AID 1159587). To be noted: recombinant PfPK7, Kinase-Glo ATP depletion luminescence.
Assay [8] addresses Calcium-dependent protein kinase 4 (Plasmodium falciparum (isolate 3D7)) (UniProt Q8IBS5). Briefly: PfCDPK4 kinase inhibitors, biochemical, TCAMS library (AID 1159588; cut-off not given, nearly all actives have IC50 up to about 0.91 µM). To be noted: recombinant PfCDPK4, Kinase-Glo ATP depletion luminescence.

A number with no mark means an inactive call. For some of these results: Results with a measured potency or affinity are listed apart. The source made the active and inactive calls. Unless noted, the rule behind the calls is not given here.

As a reminder, the inhibition is the relative decrease from the control value, in per cent.

Plasmodium falciparum protein kinase 6 (PK6, PF3D7_1337100), sequence (Q8IDW1 1-305): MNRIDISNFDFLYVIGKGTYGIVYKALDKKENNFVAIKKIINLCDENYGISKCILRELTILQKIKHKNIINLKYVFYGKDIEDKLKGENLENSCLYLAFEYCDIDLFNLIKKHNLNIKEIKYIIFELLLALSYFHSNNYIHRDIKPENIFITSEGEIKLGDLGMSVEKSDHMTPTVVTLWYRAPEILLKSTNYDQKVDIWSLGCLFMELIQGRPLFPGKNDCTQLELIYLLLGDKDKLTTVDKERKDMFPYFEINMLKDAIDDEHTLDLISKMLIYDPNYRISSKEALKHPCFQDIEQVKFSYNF
Protein kinase 7 (PK7), Plasmodium falciparum 3D7 (PF3D7_0213400), sequence (Q7YTF7 1-343): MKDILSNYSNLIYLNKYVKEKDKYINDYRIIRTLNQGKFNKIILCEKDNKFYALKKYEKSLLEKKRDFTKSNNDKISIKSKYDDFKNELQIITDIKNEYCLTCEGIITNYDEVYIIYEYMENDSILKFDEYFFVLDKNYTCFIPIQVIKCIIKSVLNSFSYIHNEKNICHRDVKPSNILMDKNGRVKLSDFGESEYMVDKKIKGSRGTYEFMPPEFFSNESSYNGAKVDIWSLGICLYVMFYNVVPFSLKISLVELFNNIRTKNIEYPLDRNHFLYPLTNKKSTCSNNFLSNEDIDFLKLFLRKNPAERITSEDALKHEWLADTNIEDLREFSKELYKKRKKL
Calcium-dependent protein kinase 4 (Plasmodium falciparum (isolate 3D7)), sequence (Q8IBS5 whole entry, looked up): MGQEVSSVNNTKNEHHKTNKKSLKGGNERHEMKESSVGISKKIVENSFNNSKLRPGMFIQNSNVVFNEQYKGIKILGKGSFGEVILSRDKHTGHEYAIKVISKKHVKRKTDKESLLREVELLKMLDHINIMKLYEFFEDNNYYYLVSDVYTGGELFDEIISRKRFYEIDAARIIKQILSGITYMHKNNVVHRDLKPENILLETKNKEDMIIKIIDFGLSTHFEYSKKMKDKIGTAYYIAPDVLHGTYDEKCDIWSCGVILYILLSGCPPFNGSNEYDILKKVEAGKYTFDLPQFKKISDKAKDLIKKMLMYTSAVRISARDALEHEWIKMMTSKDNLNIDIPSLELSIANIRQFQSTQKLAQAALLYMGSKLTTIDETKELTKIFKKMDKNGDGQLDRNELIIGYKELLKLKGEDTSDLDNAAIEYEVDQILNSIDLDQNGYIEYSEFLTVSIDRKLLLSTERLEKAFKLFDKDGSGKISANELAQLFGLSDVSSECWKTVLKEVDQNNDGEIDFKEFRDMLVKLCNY

As to `c1cc(-c2ccc(CN3CCN(c4ccncc4)CC3)cc2)cc(-c2nc3ccccc3[nH]2)c1`, the values for the growth inhibition in assay [1] and in assay [4] were 100% (active) and 101% (active), respectively. Besides, the inhibition in assay [2] is 61% (active); in assay [3], -2%. Moreover, the result in assay [5], in assay [6], in assay [7] and in assay [8] was inactive.
For the compound `O=c1cc(NCCCNCc2ccc(Cl)c(Cl)c2)[nH]c2ccc(Cl)cc12`, the growth inhibition is 54% (active) in assay [1] and 101% (active) in assay [4]. The inhibition is 11% in assay [2] and 1% in assay [3]. Besides, the result in assay [5], in assay [6], in assay [7] and in assay [8] was inactive.
Consider `c1cncc(Oc2ccc(Nc3ccnc4cc(-c5cccc(CN6CCOCC6)c5)ccc34)cc2)c1`, for which the growth inhibition in assay [1] was 100% (active); in assay [4], 101% (active). Besides, the inhibition in assay [2] is 14%; in assay [3], 5%. In addition, the outcome in assay [5], in assay [6], in assay [7] and in assay [8] was inactive.
In the case of `C[C@@H](CC1CCCCC1)NCc1cccc(NS(=O)(=O)c2ccc(O)c(-c3ccno3)c2)c1`, the growth inhibition was 4% in assay [1] and 88% (active) in assay [4]. For the same compound, the inhibition was -2% in assay [2] and -6% in assay [3]. The outcome in assay [5], in assay [6], in assay [7] and in assay [8] was inactive.
Regarding `CCS[C@@H]1O[C@H](COC(=O)c2ccccc2)[C@H](OC(=O)c2ccccc2)[C@H](OC(=O)c2ccccc2)[C@H]1OC(=O)c1ccccc1`, the values for the growth inhibition in assay [1] and in assay [4] were 52% (active) and 98% (active), respectively. For the same compound, the inhibition in assay [2] was 4%; in assay [3], 5%. Besides, the outcome in assay [5], in assay [6], in assay [7] and in assay [8] was inactive.
In the case of `CC(C)CCn1c(Sc2ccc(C#N)c([N+](=O)[O-])c2)nnc1-c1cccc(Cl)c1`, the growth inhibition is 82% (active) in assay [1] and 96% (active) in assay [4]. Further, the inhibition in assay [2] was 33%; in assay [3], 0%. Also, the result in assay [5], in assay [6], in assay [7] and in assay [8] was inactive.
Turning to `CC(C)c1ccc(CN2CCC(CNC(=O)c3cc(-c4ccccc4F)cs3)C2)cc1` (stereo not given), the growth inhibition in assay [1] was 29%; in assay [4] it was 101% (active). Moreover, the results for the inhibition in assay [2] and in assay [3] were 32% and 5%, respectively. Moreover, the result in assay [5], in assay [6], in assay [7] and in assay [8] was inactive.
For `COc1ccc2nc(C)cc(NN=Cc3ccncc3)c2c1`, the growth inhibition in assay [1] was 68% (active); in assay [4] it was 102% (active). For the same compound, the inhibition was 6% in assay [2] and 1% in assay [3]. Further, the outcome in assay [5], in assay [6], in assay [7] and in assay [8] was inactive.
As for `O=C(Nc1ccc(OC2CCN(Cc3ccccc3)CC2)c(Cl)c1)c1ccc(F)cc1`, the growth inhibition is 92% (active) in assay [1] and 94% (active) in assay [4]. Also, the results for the inhibition in assay [2] and in assay [3] were 30% and 9%, respectively. Besides, the result in assay [5], in assay [6], in assay [7] and in assay [8] was inactive.
Turning to `COc1ccc(NC(=O)CCNc2cc(C)nc(NCc3ccccc3C)n2)cc1`, the growth inhibition in assay [1] was 61% (active); in assay [4], 94% (active). The inhibition in assay [2] was 7%; in assay [3] it was -1%. Besides, the result in assay [5], in assay [6], in assay [7] and in assay [8] was inactive.
For `CN1CCN(CCCN(Cc2ccc(-c3cccc(CNCc4ccc5c(c4)OCO5)c3)cc2)C(=O)NC2CCCCC2)CC1`, the values for the growth inhibition in assay [1] and in assay [4] were 92% (active) and 95% (active), respectively. For the same compound, the inhibition in assay [2] is 31%; in assay [3], 4%. The result in assay [5], in assay [6], in assay [7] and in assay [8] was inactive.
Consider `CN(C)CCOc1ccc(-c2cc(-c3ccc(Cl)c(O)c3)c(-c3ccncc3)o2)cc1`, for which the growth inhibition in assay [1] was 99% (active); in assay [4] it was 102% (active). Further, the inhibition in assay [2] is 39%; in assay [3] it was 2%. Further, the result in assay [5], in assay [6], in assay [7] and in assay [8] was inactive.
For `COc1cccc(NC(=O)Cn2c(C)c(C#N)c3ccccc32)c1`, the growth inhibition in assay [1] was 100% (active); in assay [4] it was 101% (active). The inhibition in assay [2] is 16%; in assay [3] it was 4%. Further, the result in assay [5], in assay [6], in assay [7] and in assay [8] was inactive.
Consider `Cc1cc(NC2CCCC2)nc(Nc2ccccc2)n1`, for which the values for the growth inhibition in assay [1] and in assay [4] were 75% (active) and 100% (active), respectively. Moreover, the inhibition in assay [2] was 26%; in assay [3], 0%. Further, the result in assay [5], in assay [6], in assay [7] and in assay [8] was inactive.
For the compound `O=C(Cc1cnc[nH]1)Nc1cccc(-c2ccc(-c3nc4ccc(F)cc4[nH]3)cc2)c1`, the results for the growth inhibition in assay [1] and in assay [4] were 84% (active) and 100% (active), respectively. Also, the inhibition is 4% in assay [2] and -7% in assay [3]. In addition, the outcome in assay [5], in assay [6], in assay [7] and in assay [8] was inactive.
In the case of `CCc1ccc(NC(=O)N(CCCn2ccnc2)Cc2csc(-c3ccc(CNCc4ccccc4)cc3)n2)cc1`, the growth inhibition was 39% in assay [1] and 103% (active) in assay [4]. The inhibition in assay [2] was 9%; in assay [3], 3%. In addition, the result in assay [5], in assay [6], in assay [7] and in assay [8] was inactive.
`OC(COCc1ccc(-c2ccccc2)cc1)CN1CCCCC1` (stereo not given): the values for the growth inhibition in assay [1] and in assay [4] were 75% (active) and 99% (active), respectively. The inhibition in assay [2] was 13%; in assay [3] it was -1%. Moreover, the outcome in assay [5], in assay [6], in assay [7] and in assay [8] was inactive.
As for `Cc1cccc2[nH]c(-c3cccc(-c4cccc(CN5CCN(c6ccc(C#N)cn6)CC5)c4)c3)nc12`, the growth inhibition in assay [1] was 34%; in assay [4], 94% (active). Moreover, the inhibition was 11% in assay [2] and -5% in assay [3]. Further, the result in assay [5], in assay [6], in assay [7] and in assay [8] was inactive.
`COc1ccccc1CNc1ccnc(NCCc2cccc(C(F)(F)F)c2)n1`: the values for the growth inhibition in assay [1] and in assay [4] were 68% (active) and 93% (active), respectively. For the same compound, the inhibition in assay [2] is 39%; in assay [3] it was -4%. For the same compound, the outcome in assay [5], in assay [6], in assay [7] and in assay [8] was inactive.
As to `CCn1cc(C=C2Oc3c(ccc(O)c3CN3CCCCC3)C2=O)c2ccccc21`, the growth inhibition in assay [1] is 99% (active); in assay [4], 101% (active). The inhibition in assay [2] is -9%; in assay [3] it was -3%. The outcome in assay [5], in assay [6], in assay [7] and in assay [8] was inactive.

(Values after PubChem BioAssay.)
